Test results from the supplement of paper PMC6555819.

What was measured:
Experiment in all cases: PBM binding z-score (relative to random genomic background probes); higher = stronger binding; sequences stand for … in GC…GCGATTGACAGCGTAGAATGAAGG
[1] = test system: PPARg:RXRa DBDmut IVT, anti-RXR (DBD mutation: RXRa K156A/R161A, NR concentration 270 nM, RXRa partner concentration 90 nM)
In short: (§1)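 Custom Agilent 4×180K protein-binding microarrays carried double-stranded probes, each with a 34-nt variable region. These regions held direct-repeat seeds, single-nucleotide variants, half-site ablations and random human genomic background sequences. Ligand-free nuclear receptor dimers were incubated on the arrays for 1 h, antibodies against each partner (one per run) detected binding, and scanned fluorescence was regression-normalized. Binding z-scores take the random background probes as reference.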

[2] = test system: PPARg:RXRa IVT, anti-PPARg (NR concentration 270 nM, RXRa partner concentration 90 nM)
In short: as §1

[3] = test system: PPARg DBDmut:RXRa IVT, anti-PPARg (DBD mutation: PPARg1 K132A/R137A, NR concentration 270 nM, RXRa partner concentration 90 nM)
In short: as §1

[4] = test system: PPARg DBDmut IVT, anti-PPARg (DBD mutation: PPARg1 K132A/R137A, NR concentration 270 nM)
In short: as §1

[5] = test system: PPARg homodimer (NR concentration 180 nM)
In short: as §1

[6] = test system: PXR:RXRa (NR concentration 270 nM, RXRa partner concentration 90 nM)
In short: as §1

[7] = test system: PXR homodimer (NR concentration 270 nM)
In short: as §1

[8] = test system: RARa:RXR (NR concentration 270 nM, RXRa partner concentration 90 nM)
In short: as §1

[9] = test system: RARa homodimer (NR concentration 270 nM)
In short: as §1

[10] = test system: RARb:RXRa (NR concentration 270 nM, RXRa partner concentration 90 nM)
In short: as §1

[11] = test system: RARb homodimer (NR concentration 270 nM)
In short: as §1

[12] = test system: RARg:RXRa (NR concentration 270 nM, RXRa partner concentration 90 nM)
In short: as §1

[13] = test system: RARg homodimer (NR concentration 270 nM)
In short: as §1

[14] = test system: RXRa DBDmut IVT, anti-RXR (DBD mutation: RXRa K156A/R161A, NR concentration 90 nM)
In short: as §1

[15] = test system: RXRa homodimer (NR concentration 180 nM)
In short: as §1

[16] = test system: THRa:RXRa (NR concentration 90 nM, RXRa partner concentration 90 nM)
In short: as §1

[17] = test system: THRa homodimer (NR concentration 90 nM)
In short: as §1

[18] = test system: VDR homodimer (NR concentration 270 nM)
In short: as §1

Sequence	PBM binding z-score [1]	PBM binding z-score [2]	PBM binding z-score [3]	PBM binding z-score [4]	PBM binding z-score [5]	PBM binding z-score [6]	PBM binding z-score [7]	PBM binding z-score [8]	PBM binding z-score [9]	PBM binding z-score [10]	PBM binding z-score [11]	PBM binding z-score [12]	PBM binding z-score [13]	PBM binding z-score [14]	PBM binding z-score [15]	PBM binding z-score [16]	PBM binding z-score [17]	PBM binding z-score [18]
TCTTGTAGAACAACAGGAGGTTAAGAAAGATCGA	2.21	0.963	0.603	0.55	0.00875	0.716	0.0491	0.961	0.174	0.469	0.958	0.377	0.286	0.511	0.875	0.726	-0.422	-0.182
AGAATGAGGTTAGACGTAGATCAGGGAAGAAAGT	3.27	1.52	0.96	1.16	0.901	0.631	0.578	1.17	0.74	1.21	0.932	0.987	0.859	0.209	1.17	1.55	0.554	0.591
ATCTCTAGGTAAAGTTCAGTAAAAGATCGATAGA	2.04	2.45	1.82	0.984	2.05	2.07	2.09	1.42	2.26	2.82	2.39	2.22	2.74	1.27	1.18	1.23	0.183	2.13
ACTCGGAGGACACAGGTCAGAGCTACGCCAGTGA	0.556	1.45	-0.673	0.431	1.35	1.09	-0.155	1.8	0.347	2.89	2.78	2.68	3.12	0.823	2.09	2.57	0.77	0.0264
CCGACTGGGGCAAAAGGTTACCATAAGCCAGCCC	3.77	4.07	-0.978	-1.25	1.06	1.68	-0.41	2.83	0.0331	2.8	3.28	3.72	2.32	0.0121	2.71	1.44	-0.187	-0.455
CCTCGGAGGACAACAGAAGGTCAGAGCTGCCAGA	0.129	0.0477	-0.565	-1.32	1.42	1.43	-0.04	1.95	0.344	3.02	3.55	3.3	3.27	0.274	1.54	2.36	0.481	0.506
GAAACGAGGGCAAAGTTGATAGCATCTGTCGACG	5.26	5.32	0.311	0.0519	0.722	1.32	0.236	1.98	0.209	2.38	1.33	2.11	1.58	2.66	2.3	1.57	-0.284	1.13
CATACAGGTTCAGCTAGGCCAGAGTAGGGACGGC	-0.2	0.213	0.171	0.0145	0.268	0.759	0.121	0.691	-0.0156	1.44	0.871	1.01	1.03	2.89	1.41	1.05	0.0311	2.65
CCTAGCAGGCCAATCTGGGTCACTGAAGGCTTGA	4.44	5.17	0.524	0.356	0.812	0.783	-0.752	1.67	-0.428	1.64	2.38	1.15	1.38	0.114	0.872	3.79	0.399	-0.314
ACAGAAAGGTGATGAAGGTAACTCAGGCTATCAT	0.962	1.45	0.665	0.683	0.688	0.335	0.0962	0.91	0.63	1.74	0.99	1.18	1.35	0.11	1	1.44	0.0697	-0.00913
TGTCAAAGTTCAAAGGTAACCTAAGTATCCACAC	0.886	4.82	1.02	0.289	3	5.7	4.14	6.39	1.28	5.09	3.92	6.15	5.71	4.52	7.11	3.64	0.627	3.92
AGTCAAAGTTCACTAGGTAACGGAAGATTCAGCT	2.88	4.85	0.928	0.734	2.34	4.05	2.12	3.09	1.02	4.71	3.81	5.03	5.67	4.26	3.89	2.04	0.215	3.71
TCGAATAGGTTAGGGGCATTCAGAATGGCGTCGA	1.9	0.68	-0.275	-0.57	0.452	0.695	0.0158	0.806	0.0673	1.5	1.08	0.753	0.9	1.19	1.15	0.948	0.436	0.995
ATCGAAAGGTCGTCAGGTGAGTATACAGAAAGGC	0.0444	2.18	2.81	1.05	2.13	3.04	0.936	3.91	0.966	3.84	2.67	4.34	3.83	2.04	4.71	3	1.33	1.8
TCGAGTAGGTTAGTCGGTGCATTCAGCCAACATA	1.78	1.93	-0.29	-0.55	0.152	0.147	-0.142	0.0978	0.0806	-0.085	-0.0982	-0.434	-0.407	0.415	-0.152	-0.374	-0.377	0.902
CGAACTTGGTCATTGACAGGACAGTGAATAGTAA	0.617	0.897	0.111	0.232	0.209	0.0575	0.147	0.48	0.507	0.912	0.601	1.04	0.884	0.43	0.621	0.513	-0.107	0.11
TAGCCCAGGTCATTGGGCCAGTATAGTACGCATC	1.36	3.68	-0.318	-0.214	1.51	2.71	0.0159	3.06	-0.165	3.71	2.76	3.9	4.11	2.29	3.37	3.36	1.65	2.16
TAGCCTAGGTAATGGGCCAGTATACCACGCGAAC	-0.319	0.78	-0.42	-0.561	-0.148	-0.351	-0.609	-0.221	-0.573	-0.295	-0.381	-0.234	-0.0696	-1.16	-0.0912	-0.354	-0.5	-0.715
GCTGGTAGGTCAACTGATGGTCAGCTAAAGCTCG	5.49	5.82	0.658	0.562	3.06	2.3	-0.226	3.53	1.16	4.29	3.79	5.73	5.34	1.57	3.65	2.54	0.0326	0.11
CGTCCAAGGTCAAGATCAGTGAAAGAGACTCGAA	3.03	3.31	0.858	0.353	2.49	3.3	0.349	3.99	1.69	5.14	3.53	5.63	6.45	3.61	5.54	3.58	1.84	1.6
CTCGAAAGGTCGTGCTCAGGTGAATATACCAAAC	0.879	2.15	0.682	0.68	1.34	3.6	0.506	4.28	0.678	3.92	3.06	5.46	4.17	2.45	5.01	4.38	1.6	1.27
TCTTGTAGATCAAGCAAGTTAAGAAAGCCTGAGT	1.73	0.172	-0.613	-0.0624	-0.466	0.15	0.419	0.014	-0.373	0.115	-0.703	-0.21	-0.386	0.582	-0.066	0.341	-0.759	-0.186
ATACGTAGGTTAAGGGTCATTCAGGTTGGTTCGC	1.41	3.8	0.783	0.775	3.98	5.7	2.65	6.55	2.24	3.7	4.06	5.01	3.58	2.11	6.29	3.72	1.6	4.36
CATACAGAGTCAGCTAGGCCAGAGTAGGGACGGC	-0.267	0.0883	0.15	0.197	-0.174	-0.875	-0.632	-0.635	-0.132	0.148	-0.0712	-0.273	0.105	-0.231	-0.193	-0.152	-0.18	-0.481
GCTCTTAGTTGAAAGGGCAACCGAATGATTCTCG	0.37	0.474	0.11	-0.335	0.85	0.654	-0.0314	1.47	-0.318	2.08	1.96	1.34	1.31	0.899	1.18	0.622	-0.289	0.164
TCAGAGAGGTGAAGGTAACTCAGGTACGCAGTCG	3.17	2.38	0.0231	-0.235	0.67	0.893	-0.409	1.49	-0.115	2.07	1.34	1.54	1.36	1.31	1.85	2.04	0.401	0.316
TCTATTAGTTGAATGGCAACCGACGAGTCCGTTT	2.47	0.106	0.422	0.888	1.27	0.794	0.892	0.79	1.08	0.622	0.038	0.299	0.139	1.73	0.383	-0.116	0.299	1.28
TCATATGGGTAAACAGGTGAAAGTCCGTAAGTTA	4.06	3.99	0.27	0.486	0.322	0.505	0.00205	0.571	-0.0494	0.316	0.47	0.0718	-0.135	0.95	0.566	0.434	-0.368	-0.103
CGTCCAAGGTCAGCAGGTCAATGAAAGCGACGTG	3.22	3.95	-0.262	-0.753	2.98	4.21	0.593	5.49	0.0185	5.24	5.24	6.59	6.73	2.62	5.64	4.03	2.46	2.23
